Laboratory results: PubChem BioAssay AID2783 (National Center for Advancing Translational Sciences (NCATS), 2010)
Records with an inconclusive call do not appear. Activity calls are given as the source filed them. The call rests on the fitted dose curve; in most records, active means well fitted inhibition curve with a large enough effect in the polarisation, with a control signal flat (not every such curve was filed as active); inconclusive means small, poorly fitted or top-dose-only effect, or effect the other way, or a change in a side signal; inactive means no such curve, though single readings can be large or run the other way; the % refers to the polarisation.

These compounds were tested against Menin (Homo sapiens) (UniProt O00255) (assay: Confirmation of Inhibitors Targeting the Menin-MLL Interaction in MLL Related Leukemias: Competition With Fluorescein Labeled MLL-derived Peptide). Details: Fluorescence polarization, fluorescein-MLL peptide displacement from menin; series mostly up to 100 µM.
Menin (Homo sapiens), sequence (O00255 whole entry, looked up): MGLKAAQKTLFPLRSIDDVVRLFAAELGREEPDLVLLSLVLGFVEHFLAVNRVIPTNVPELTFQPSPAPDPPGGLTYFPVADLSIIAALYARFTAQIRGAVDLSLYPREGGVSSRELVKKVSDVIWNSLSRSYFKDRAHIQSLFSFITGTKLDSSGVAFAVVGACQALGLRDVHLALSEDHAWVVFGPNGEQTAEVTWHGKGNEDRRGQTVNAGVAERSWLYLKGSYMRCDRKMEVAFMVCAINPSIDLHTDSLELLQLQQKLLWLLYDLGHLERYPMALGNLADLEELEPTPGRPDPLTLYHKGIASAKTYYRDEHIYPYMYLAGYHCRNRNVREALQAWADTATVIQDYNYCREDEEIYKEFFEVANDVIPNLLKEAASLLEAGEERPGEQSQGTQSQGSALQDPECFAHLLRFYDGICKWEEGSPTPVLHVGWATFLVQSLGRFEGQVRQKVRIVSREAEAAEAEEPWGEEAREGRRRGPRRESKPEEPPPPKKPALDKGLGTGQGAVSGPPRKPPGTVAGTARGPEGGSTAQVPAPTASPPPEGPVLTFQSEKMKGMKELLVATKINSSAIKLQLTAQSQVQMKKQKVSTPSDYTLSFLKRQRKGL

outcome, inactive:
CCOc1ccccc1N(CC(=O)Nc1ccccc1C(=O)N1CCCC1)S(C)(=O)=O, CN[C@H]1[C@H](O)[C@@H](O[C@@H]2[C@H](O)[C@@H](O[C@H]3OC(CN)=CC[C@H]3N)[C@@H](N)C[C@H]2N)OC[C@@]1(C)O, CCOc1ccc2c(c1)C(NC(C)=O)C(=O)N2CCN1CCOCC1 (configuration not stated), O=C(CSc1nnc(-c2c[nH]c3ccccc23)o1)c1ccc(-c2ccccc2)cc1, CN1C[C@@H]2C[C@H]1CN2c1cc2c(cc1F)c(=O)c(C(=O)O)cn2C1CC1, Cc1nc(N2CCN(C)CC2)c2c3c(sc2n1)CCCC3, COc1cccc(C(=O)/C=C/Nc2ccc(S(=O)(=O)Nc3ccc(C(C)=O)cc3)cc2)c1, CCCn1c(=O)c(C(=O)Nc2ccccc2C(=O)OCC)c(O)c2ccccc21, O=C(CSc1nc(O)cc(=O)n1-c1ccccc1)c1ccc(Br)cc1, CCCC(=O)NC(c1ccccc1Cl)c1ccc2cccnc2c1O (configuration not stated), COc1ccc(CNC(=O)C(c2ccc(O)cc2)N(Cc2ccco2)C(=O)c2snc(C(N)=O)c2N)cc1 (configuration not stated), C=C(C)CNC(=S)Nc1cccc2cnccc12, CCCCCC1CCC(C(=O)NCCN2CCOCC2)CC1 (configuration not stated), COc1ccc(N(CC(=O)NC2CC3CCC2C3)S(=O)(=O)c2ccc(C)cc2)cc1OC (configuration not stated), O=C(CSc1ccc(Cl)cc1)Nc1ccc(NC(=O)c2ccco2)cc1, O=C(NC(=S)N1CCCc2ccccc21)c1ccc([N+](=O)[O-])cc1, Cc1nc(C)c(-c2ccc(SCc3ccccc3F)nn2)s1
